Hits are enriched below; roughly 6.5% of the tested compounds scored in any of these assays.
LASV entry inh: inhibitors of Lassa virus binding or cell entry | Lassa virus pseudotype entry inhibition, cell reporter | Potency, µM (titrated, usually from 37.9 µM), hits mostly inhibitors | 300,000 compounds, 1.2% hits; calls by dose curve; tested in HEK293 cells; also: nearly all actives have a fitted effect of over 50% in size
FMDV antiviral: foot and mouth disease virus antiviral activity; Potency, µM (series often up to 57.9 µM), most hits filed as inhibitors; AID 1159524; 410,000 compounds, 1.2% hits; FMDV antiviral cell-based qHTS; calls by dose curve; tested in HEK293T cells; also: read-out not given here; nearly all actives have a fitted effect of over 45% in size
HCMV antiviral: blocks human cytomegalovirus replication; HFF cells, HCMV-luciferase reporter, 72 h; stronger effect = lower value; activity change, negative = inhibition, % at 57.5 µM; 410,000 compounds, 4.5% hits; AID 1259415; in the data active = activity change below about -60%; inconclusive = no clear call, values can overlap the other calls; inactive = above about -39%
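Human foreskin fibroblasts infected with luciferase-reporter HCMV at MOI 1 PFU/cell, compounds at two doses. Luciferase measured 72 h post infection; normalized to buffer-only basal and Salinomycin (10uM) controls.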
VACV mCherry inh: inhibitors of vaccinia virus infection (mCherry reporter signal). Vaccinia virus mCherry reporter infection, fluorescence. AID 720579. Potency, µM (top dose mostly 36.5 µM), hits mostly inhibitors. 310,000 compounds, 0.63% hits; calls by dose curve; tested in A549 cells; also: nearly all actives have a fitted effect of over 35% in size
VACV Venus inh: vaccinia inhibition (Venus reporter) | Vaccinia virus Venus reporter expression, fluorescence | Potency, µM (series often up to 36.5 µM), most hits filed as inhibitors | 330,000 compounds, 0.46% hits | AID 720580; calls by dose curve; tested in A549 cells; also: nearly all actives have a fitted effect of over 30% in size
Marburg entry inh: blocks Marburg virus binding to or entry into cells. Marburg virus pseudotyped entry inhibition, cell reporter. Potency, µM (series often up to 37.8 µM), usual class: inhibitors. 300,000 compounds, 1.8% hits; calls by dose curve; tested in HEK293 cells
A number is an active result; – = inactive; ? = inconclusive; · = no result shown; [ ] = another dose, or the depositor's remark.

SMILES	LASV entry inh	FMDV antiviral	HCMV antiviral	VACV mCherry inh	VACV Venus inh	Marburg entry inh
Cc1cc(NC(=O)c2ccco2)cc(-c2nc3cc(Cl)ccc3o2)c1O	–	–	-61	?	?	–
Cc1nnc(SCC(=O)N2CCC(c3noc4ccc(F)cc34)CC2)s1	–	–	-70	·	·	–
COc1ccc(CNC(=O)c2cc3cc(S(=O)(=O)N4CCCCC4)ccc3n2C)c(OC)c1	?	–	–	–	–	·
CC(C)Cc1nc2cc(NS(=O)(=O)N(C)C)cc(C(=O)N3CCSCC3)c2n1C	·	–	·	–	–	·
Oc1[nH]c2c(Cl)cc(Cl)cc2c1N=NC(=S)NCC1CCCO1 (stereo not given)	?	25.1µM	-68.1	–	–	?
Cc1cccc2c(C(=O)N3CCN(c4ccccn4)CC3)cc(-c3cccc(Br)c3)nc12	·	25.1µM	?	·	·	·
COc1ccc(Oc2ncc3nc(CCc4ccccc4)c(=O)n(CCC#N)c3n2)cc1	·	–	·	·	·	·
CCOC(=O)N1CCN(C2=C(NS(=O)(=O)c3ccc(Br)cc3)C(=O)c3ccccc3C2=O)CC1	·	–	–	?	?	·
C=C1C[C@@]23CC[C@H]4[C@@](C)(CCC[C@@]4(C)C(=O)OC4OC(CO)C(O)C(O)C4O)[C@@H]2CC[C@]1(OC1OC(CO)C(O)C(O)C1OC1OC(CO)C(O)C(O)C1O)C3 (stereo not given in full)	–	·	·	·	·	–
Cc1ncoc1C(=O)Nc1ccc(Oc2ccccc2)cc1	–	–	–	·	·	–
O=C(NCc1cccnc1)c1cccc(S(=O)(=O)N2CCCC2)c1	–	–	–	–	–	–
CCOC(=O)c1cccc(NC(=O)CCC(=O)N2CC(C)Oc3ccc(C)cc32)c1 (stereo not given)	–	–	–	–	–	–
Cc1ccc(N=c2c([N+](=O)[O-])nn(-c3ccc4c(c3)OCCO4)n2O)cc1F	–	?	-85	–	–	?
COc1ccccc1N(C)S(=O)(=O)c1ccc(C(=O)NCC(c2ccco2)N2CCCCC2)cc1 (stereo not given)	·	–	–	·	·	·
COc1ccc(C(C)=O)cc1CSc1nnc(Nc2ccccc2C)s1	–	–	-62	·	·	–
O=C(Cn1cnc2c(cnn2-c2ccccc2)c1=O)N1CCCc2ccccc21	?	?	?	·	·	7.3µM
O=C(NCCSCc1ccc(Cl)cc1)C1CCN(S(=O)(=O)Cc2ccccc2)CC1	–	–	–	–	–	–
O=C(Cc1ccccc1)OC(COCc1ccccc1)CN1CCOCC1 (stereo not given)	–	–	-88	·	–	–
CC1CCN(c2ccc(NC(=O)c3ccc([N+](=O)[O-])o3)cc2)CC1	?	–	-98	11µM	10µM	?
FC(F)(F)c1ccccc1-c1nccc(-n2ccnc2)n1	·	–	·	·	·	·
C[C@]12CC[C@@H]3c4ccc(O)cc4CC[C@H]3[C@@H]1CC[C@@H]2OC(=O)CCC(=O)O	–	–	-100.3	–	–	–
CCC(CC)c1nnc(NC(=O)c2cccc(S(=O)(=O)N3CCc4ccccc43)c2)s1	?	·	–	–	–	–
COc1cccc(Cn2c(=O)cnc3cnc(N(C)C)nc32)c1	·	–	·	·	·	·
N#Cc1cccc(NC(=O)C2CCN(c3nc(-c4ccc(Cl)cc4)no3)CC2)c1	–	25µM	?	–[7.34 µM]	–[7.34 µM]	·
N#Cc1ccc(/C=C\c2nccc3c2[nH]c2ccccc23)cc1	–	–	-76.5	–	–	?
SMILES	LASV entry inh	FMDV antiviral	HCMV antiviral	VACV mCherry inh	VACV Venus inh	Marburg entry inh
O=C(CSC1=NNC(c2ccccn2)S1)Nc1ccccc1 (stereo not given)	·	–	-97.5	·	·	·
CC(C)Oc1cccc(C(=O)Nc2ccc(-c3nc4cc(Cl)cc(Cl)c4o3)cc2)c1	–	?	–	–	–	·
O=[N+]([O-])c1cccc(-c2csc(N/N=C/c3cccc(O)c3)n2)c1	7.9µM	?	–	?	?	?
COC(=O)c1ccccc1NC(=O)CNC(=O)c1ccco1	–	–	-71.7	·	–	–
COc1ccc2[nH]c3c(NCCN(C(C)C)C(C)C)ncnc3c2c1	–	–	–	·	–	11.2µM
CCOc1ccc(CCN2C(=S)N([C@@H](Cc3ccccc3)CN3CCC[C@@H]3CN3C(=S)NC[C@@H]3Cc3ccc(O)cc3)C[C@@H]2CC(C)C)cc1	·	–	–	–	–	·
COc1cc(Nc2ncc3c(n2)CCN(C(=O)Nc2ccc(C(C)C)cc2)C3)cc(OC)c1OC	·	–	?	–	–	·
COCCCn1c(SCC(=O)Nc2ccc(C(=O)OC)cc2)nc2ccccc2c1=O	?	–	–	·	·	–
O=C(Nc1ccc(Cl)cc1)c1cc2c(cc1O)[nH]c1ccccc12	?	?	-81	?	?	7.9µM
CC(=O)C1=C(c2ccccc2)NC(=O)NC1c1ccccc1 (stereo not given)	·	–	–	·	·	·

Screens deposited in PubChem by National Center for Advancing Translational Sciences (NCATS).
